Sfp PPTase inh: qHTS Assay for Inhibitors of Bacillus subtilis Sfp phosphopantetheinyl transferase (PPTase); 4'-phosphopantetheinyl transferase ffp (Bacillus subtilis), Q9F4F7; Biochemical Sfp PPTase activity, qHTS; Potency, µM, hits mostly inhibitors; actives 3.5% (n = 310,000); active means well fitted curve in the direction sought with a large enough effect; inconclusive means small, poorly fitted or top-dose-only effect, or another doubt; inactive means no such curve, though single readings can be large; an effect the other way counts as inactive or inconclusive;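 further: the enzyme is Sfp with the accession as filed and its product quenches rhodamine fluorescence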
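Fluorescence-quenching assay: 15 nM Sfp-PPTase preincubated 15 min at room temperature with compound, then 5 uM rhodamine-CoA and 12.5 uM BHQ-2-labelled YbbR peptide added. Fluorescence (ex 525/em 598 nm) read at start and after 30 min; difference gives rate.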
ALDH1A1 inh: qHTS Assay for Inhibitors of Aldehyde Dehydrogenase 1 (ALDH1A1). Potency, µM (series often up to 75.3 µM), most hits filed as inhibitors. Aldehyde dehydrogenase 1A1 (Homo sapiens), P00352. Purified ALDH1A1, NADH fluorescence, propionaldehyde substrate. actives 7.3% (n = 220,000)
Target sequence (P00352 whole entry, looked up): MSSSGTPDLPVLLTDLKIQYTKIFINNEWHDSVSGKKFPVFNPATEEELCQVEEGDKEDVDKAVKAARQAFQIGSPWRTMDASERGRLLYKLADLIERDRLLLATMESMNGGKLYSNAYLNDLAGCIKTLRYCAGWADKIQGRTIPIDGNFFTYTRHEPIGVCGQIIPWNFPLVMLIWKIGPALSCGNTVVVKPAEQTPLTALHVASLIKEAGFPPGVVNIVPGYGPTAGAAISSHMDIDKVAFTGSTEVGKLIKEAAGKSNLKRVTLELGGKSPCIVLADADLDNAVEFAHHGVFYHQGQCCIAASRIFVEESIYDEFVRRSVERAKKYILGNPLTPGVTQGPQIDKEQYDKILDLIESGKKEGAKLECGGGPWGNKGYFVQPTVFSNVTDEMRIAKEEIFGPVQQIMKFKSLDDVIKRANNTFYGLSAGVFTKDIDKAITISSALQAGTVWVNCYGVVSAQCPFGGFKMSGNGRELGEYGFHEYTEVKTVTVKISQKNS
NPSR antag: qHTS Assay for Antagonists of the Neuropeptide S Receptor: cAMP Signal Transduction; actives 1% (n = 220,000); Potency, µM (top dose mostly 38.3 µM), most hits filed as inhibitors; AID 1461, 2008; Q6W5P4; CHO-NPSR cells, cAMP TR-FRET, antagonist mode; active means well fitted curve in the direction sought with a large enough effect; inconclusive means small, poorly fitted or top-dose-only effect, or another doubt; inactive means no such curve, though single readings can be large; an effect the other way counts as inactive or inconclusive; further: nearly all actives have a fitted effect of over 50% in size
Coupling enz: qHTS Assay for Inhibitors of Fructose-1,6-bisphosphate Aldolase from Giardia Lamblia: Coupling assay counterscreen | AID 2472, 2010 | activity change, negative = inhibition, % at 58.2 µM, hits read low | actives 0.67% (n = 290,000) | coupling enzyme system counterscreen, AmpLite Red fluorescence; in the data active means activity change below about -30%
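Activity here indicates interference with the coupling reaction, not aldolase inhibition. Compounds at 57.5 uM final met coupling enzymes for 10 min at RT; substrate and AmpLite Red detection followed, with a 525/598 nm fluorescence read after 20 min.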
RGS12 GoLoco inh: qHTS Assay for Inhibitors of RGS12 GoLoco Motif Activity (Red Fluorophore). actives 0.44% (n = 230,000). Potency, µM (highest dose often 61.6 µM), usual class: inhibitors. Guanine nucleotide-binding protein G(i) subunit alpha-1 (Homo sapiens), P63096. Gai1:RGS12 GoLoco peptide FP, rhodamine, 10 min; active means well fitted inhibition curve with a large enough effect, not every such curve was filed as active; inactive means no such curve, though single readings can be large or run the other way; further: nearly all actives have a fitted effect of over 30% in size
KDM4E inh: qHTS Assay for Inhibitors of Human Jumonji Domain Containing 2E (JMJD2E); JMJD2E catalytic domain, FDH-coupled NADH fluorescence (FDH is formaldehyde dehydrogenase); Potency, µM (highest dose often 57.1 µM), usual class: inhibitors; actives 1.6% (n = 230,000); AID 2147, 2009; further: nearly all actives have a fitted effect of over 50% in size
Numbers stand for hits; ! = repeats disagree. This is a sample that favours compounds with a hit; in the whole collection about 8.5% have one here. Unless noted, the call rests on the fitted dose curve; in most records, active means well fitted inhibition curve with a large enough effect (not every such curve was filed as active); inconclusive means small, poorly fitted or top-dose-only effect, or another doubt; inactive means no such curve, though single readings can be large or run the other way.

What do the screens show for `Oc1ccc2ccccc2c1/C=N/c1nccs1`?
Sfp PPTase inh: inconclusive; ALDH1A1 inh: inconclusive; NPSR antag: inactive; RGS12 GoLoco inh: inactive; KDM4E inh: inactive

How did O=c1c2[nH]c3ccccc3c2ncn1CCC1=CCCCC1 do in these assays?
Sfp PPTase inh: inactive; ALDH1A1 inh: inconclusive; NPSR antag: inactive; Coupling enz: inactive; RGS12 GoLoco inh: inactive; KDM4E inh: inactive

Results for CC(=O)NC(Cc1ccc(F)cc1)C(=O)NC1CCN(C(=O)Nc2ccc(F)cc2)CC1 (stereo unspecified) ?
Sfp PPTase inh: inactive; Coupling enz: inactive

How did COC(=O)[C@H](CCSC)NC(=O)c1cc2c(cn1)[nH]c1ccccc12 do in these assays?
Sfp PPTase inh: 8.91µM; Coupling enz: inactive

How did CC(=O)c1cccc(N=c2scc(-c3ccc(S(=O)(=O)N4CCOCC4)cc3)n2CCO)c1 do in these assays?
Sfp PPTase inh: inactive; ALDH1A1 inh: 25.1µM; NPSR antag: inactive; Coupling enz: inactive; RGS12 GoLoco inh: inactive; KDM4E inh: inactive

How did CC1(C)Oc2ccc3ccc(=O)oc3c2/C(=C/NNC(N)=S)C1=O do in these assays?
Sfp PPTase inh: inactive; Coupling enz: inactive

What do the screens show for `COC(=O)c1ccc(Cn2nc(-c3ccc(C)cc3)ccc2=O)cc1`?
Sfp PPTase inh: inactive; Coupling enz: inactive

What do the screens show for `Cc1ccc(/C=N/n2c(-c3cccnc3)n[nH]c2=S)s1`?
Sfp PPTase inh: 35µM; ALDH1A1 inh: inconclusive; NPSR antag: inactive; Coupling enz: inactive; RGS12 GoLoco inh: inactive; KDM4E inh: inactive

Results for NC(=NCCCCCCN=C(N)/N=C(\N)Nc1ccc(Cl)cc1)/N=C(\N)Nc1ccc(Cl)cc1 ?
Sfp PPTase inh: 28µM!; ALDH1A1 inh: inactive; Coupling enz: inactive; RGS12 GoLoco inh: inactive; KDM4E inh: inactive

What do the screens show for `COc1ccc(C(=O)c2ccc(O)cc2)c(O)c1O`?
Sfp PPTase inh: 28µM; ALDH1A1 inh: inconclusive; Coupling enz: inactive; RGS12 GoLoco inh: inactive; KDM4E inh: 16µM

What do the screens show for `Cc1nc(SCC(=O)N2CCN(c3ccccc3)CC2)c2oc3ccccc3c2n1`?
Sfp PPTase inh: inactive; ALDH1A1 inh: 39.8µM; NPSR antag: inactive; Coupling enz: inactive; RGS12 GoLoco inh: inactive; KDM4E inh: inactive

What do the screens show for `CCCc1[nH]nc2c1C(c1cccnc1)C(C#N)=C(N)O2` (stereo unspecified)?
Sfp PPTase inh: inactive; ALDH1A1 inh: 14µM; NPSR antag: inactive; Coupling enz: inactive; KDM4E inh: inactive

What do the screens show for `CCN1CCN(CCCOc2ccccc2-c2ccccc2)CC1`?
Sfp PPTase inh: inconclusive; ALDH1A1 inh: 11.2µM; NPSR antag: inactive; Coupling enz: inactive; RGS12 GoLoco inh: inactive; KDM4E inh: inactive

What do the screens show for `COc1ccccc1OCC(=O)Nc1nnc(-c2ccco2)s1`?
Sfp PPTase inh: inactive; ALDH1A1 inh: 7.1µM; NPSR antag: inactive; Coupling enz: inactive; RGS12 GoLoco inh: inactive; KDM4E inh: inactive

Results for Cc1cc(C)nc(SCc2csc(-c3ccccc3)n2)n1 ?
Sfp PPTase inh: inactive; ALDH1A1 inh: inactive; NPSR antag: inactive; Coupling enz: inactive; RGS12 GoLoco inh: inactive; KDM4E inh: inactive

What do the screens show for `COCc1cc(C)nc(SCC(=O)Nc2ccc3[nH]c(=O)[nH]c3c2)c1C#N`?
Sfp PPTase inh: inactive; Coupling enz: inactive

Results for C=CCN(CC=C)Cc1c(O)ccc2c(=O)c(-c3ccccc3)coc12 ?
Sfp PPTase inh: inactive; Coupling enz: inactive

What do the screens show for `CS(=O)(=O)c1ccc(S(=O)CC(=O)Oc2ccc(Cl)cc2)c([N+](=O)[O-])c1` (stereo unspecified)?
Sfp PPTase inh: inconclusive; ALDH1A1 inh: inconclusive; NPSR antag: inactive; Coupling enz: inactive; RGS12 GoLoco inh: inactive; KDM4E inh: 3.2µM

How did O=C(CSCc1ccc([N+](=O)[O-])cc1)NC1CC1 do in these assays?
Sfp PPTase inh: inactive; ALDH1A1 inh: inactive; NPSR antag: inactive; Coupling enz: inactive; RGS12 GoLoco inh: inactive; KDM4E inh: inactive

What do the screens show for `COc1ccc(N2CCN(C(=O)CC34CC5CC(CC(C5)C3)C4)CC2)c([N+](=O)[O-])c1`?
Sfp PPTase inh: inconclusive; ALDH1A1 inh: inconclusive; NPSR antag: inconclusive; Coupling enz: inactive; RGS12 GoLoco inh: inactive; KDM4E inh: inactive

How did CN1C(=O)C(O)(CC(=O)c2cccnc2)c2ccccc21 (stereo unspecified) do in these assays?
Sfp PPTase inh: inactive; ALDH1A1 inh: inactive; NPSR antag: inactive; Coupling enz: inactive; RGS12 GoLoco inh: inactive; KDM4E inh: inactive

How did COC(=O)c1sccc1NC(=S)N1CCN(c2ccc(F)cc2)CC1 do in these assays?
Sfp PPTase inh: inactive; ALDH1A1 inh: inactive; NPSR antag: inactive; Coupling enz: inactive; RGS12 GoLoco inh: inactive; KDM4E inh: inactive

What do the screens show for `Fc1ccc(NC(=S)NCc2ccccc2Cl)cc1`?
Sfp PPTase inh: inactive; ALDH1A1 inh: inactive; NPSR antag: inactive; Coupling enz: inactive; RGS12 GoLoco inh: inactive; KDM4E inh: inactive

How did COc1ccc(NC(C)c2cc(Cl)ccc2O)cc1 (stereo unspecified) do in these assays?
Sfp PPTase inh: inactive; ALDH1A1 inh: 22µM; NPSR antag: inactive; Coupling enz: inactive; RGS12 GoLoco inh: inactive; KDM4E inh: inconclusive

How did CCC(Sc1nc(C)cc(C)n1)C(=O)Nc1nccs1 (stereo unspecified) do in these assays?
Sfp PPTase inh: inactive

Results for N#Cc1ccc(NC(=S)NC(=O)CCc2ccc(S(=O)(=O)N3CCOCC3)cc2)cc1 ?
Sfp PPTase inh: inactive; ALDH1A1 inh: 16µM; NPSR antag: inactive; Coupling enz: inactive; RGS12 GoLoco inh: inactive; KDM4E inh: inactive

Results for O=C1CCC/C(=N/NC(=O)C2CCN(S(=O)(=O)c3cccs3)CC2)C1 ?
Sfp PPTase inh: inactive; ALDH1A1 inh: inactive; NPSR antag: inactive; Coupling enz: inactive; RGS12 GoLoco inh: inactive; KDM4E inh: inactive

What do the screens show for `CC(C)COC(=S)Nc1ccccc1`?
Sfp PPTase inh: inactive; ALDH1A1 inh: 25.1µM; NPSR antag: inactive; Coupling enz: inactive; RGS12 GoLoco inh: inactive; KDM4E inh: inactive

Results for C/C=C/C(=O)Nc1cccc(C2=NOC3(C2)C[C@H](C(N)=O)N(C(=O)/C=C/C)C3)c1 (stereo partly specified) ?
Sfp PPTase inh: inactive; NPSR antag: inactive; Coupling enz: inactive; RGS12 GoLoco inh: inactive; KDM4E inh: inactive

How did COCc1cc(=O)[nH]c(SCCS(=O)(=O)c2ccc(C)cc2)n1 do in these assays?
Sfp PPTase inh: inactive; ALDH1A1 inh: 0.794µM; NPSR antag: inactive; Coupling enz: inactive; RGS12 GoLoco inh: inactive; KDM4E inh: inactive

Assay outcomes deposited in PubChem by National Center for Advancing Translational Sciences (NCATS).
